In the library only some 2.1% were active in any assay of this set; here they are far more common.
FUS yeast rescue – suppressors of FUS proteinopathy in yeast; 0.24% of 390,000 active; S. cerevisiae FUS-expressing, growth rescue, OD600, 24 h; Potency, µM (doses to about 76.6 µM), most hits filed as activators; AID 1347120;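 note: plate controls were DMSO vehicle for no effect and reference control for full effect; nearly all actives have a fitted effect of over 55% in size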
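Restored growth of FUS-toxic S. cerevisiae, read as 600 nm absorbance after 24 h at 30C in galactose medium (starting OD 0.005). Controls CP55940 and DMSO.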
TDP43 rescue – inhibitors of TDP-43 toxicity in yeast | TDP-43 expressing yeast growth rescue, BacTiter-Glo, 24 h | Potency, µM (titrated, usually from 46.1 µM), inactives show top-dose growth rescue (activation), most hits filed as activators | 1.8% of 410,000 active; note: % of control where 0% means no effect; nearly all actives have a fitted effect of over 50% in size
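Readout is BacTiter-Glo luminescence of cell growth, so inhibitors register as activators. TDP-43-expressing yeast at OD600=0.02 in galactose medium, after raffinose pregrowth to mid-log, were incubated with compound for 24 hr at 30 deg C.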
Abeta yeast res – compounds reversing amyloid beta toxicity in yeast. Potency, µM (titrated, usually from 46.1 µM), most hits filed as activators. AID 1347071. 0.063% of 410,000 active. yeast expressing A-beta42, growth rescue, OD600, 48 h; response scale: 0% DMSO, 100% iron-clioquinol control; note: nearly all actives have a fitted effect of over 55% in size
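Yeast growth medium received pinned compounds, then yeast cells expressing toxic A-beta were added; plates incubated at 30 C for 48 hr. Growth read as absorbance at 600 nm, normalized to DMSO and equimolar FeCl3 plus clioquinol controls.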
TSG101-PTAP inh – blocks PTAP/TSG101 interaction to inhibit HIV-1 budding. Potency, µM (top dose mostly 115 µM), for the others: top-dose activity change, negative = inhibition, most hits filed as inhibitors. AID 493005. 340,000 tested, under 10 active. Fluorescence polarization, FITC-PTAP peptide / Tsg101 binding; active = well fitted inhibition curve with a large enough effect in the main read-out, with a control signal flat, not every such curve was filed as active; inconclusive = small, poorly fitted or top-dose-only effect, or effect the other way, or a change in a side signal; inactive = no such curve, though single readings can be large or run the other way; note: % of control where 0% means no effect
Target sequence (Q99816 whole entry, looked up): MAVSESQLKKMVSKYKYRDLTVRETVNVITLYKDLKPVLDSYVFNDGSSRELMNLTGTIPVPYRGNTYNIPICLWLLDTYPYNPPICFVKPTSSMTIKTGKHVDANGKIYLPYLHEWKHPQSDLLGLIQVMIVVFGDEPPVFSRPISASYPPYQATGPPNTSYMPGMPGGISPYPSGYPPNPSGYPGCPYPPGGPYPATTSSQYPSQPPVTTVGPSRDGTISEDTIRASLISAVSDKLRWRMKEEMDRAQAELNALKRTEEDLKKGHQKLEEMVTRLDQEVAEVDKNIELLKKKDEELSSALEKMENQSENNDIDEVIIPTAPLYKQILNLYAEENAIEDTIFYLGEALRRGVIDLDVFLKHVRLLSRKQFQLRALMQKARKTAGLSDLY
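Fluorescence anisotropy tracks displacement of a FITC-tagged PTAP peptide (50 nM) from the Tsg101 binding domain (10 uM), following a 20 min room-temperature incubation at pH 7.5.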
aSyn yeast inh – rescues yeast growth from alpha-synuclein toxicity; 0.14% of 370,000 active; Potency, µM (doses to about 46.1 µM), without a hit: top-dose growth rescue (activation), actives largely listed as activators; Yeast expressing alpha-synuclein, growth rescue, BacTiter-Glo, 24 h; AID 652106; note: % of control where 0% means no effect; nearly all actives have a fitted effect of over 65% in size
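Screening used galactose-induced yeast with toxic alpha-synuclein levels, exposed to compound for 24 hr at 30 deg C. Cell growth, read with BacTiter-Glo luminescence, gave the measured signal.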
The depositor's hits bear a star; i = inactive; ? = inconclusive; · = not tested or not shown; [ ] = remark or other dose. Unless noted, calls come from the whole dose curve; as a rule, active = well fitted curve in the direction sought with a large enough effect; inconclusive = small, poorly fitted or top-dose-only effect, or another doubt; inactive = no such curve, though single readings can be large; an effect the other way counts as inactive or inconclusive. Potency is the fitted concentration of half-maximal effect.

SMILES | FUS yeast rescue | TDP43 rescue | Abeta yeast res | TSG101-PTAP inh | aSyn yeast inh
Cc1nc2nc(CNC(=O)OC(C)(C)C)nn2c(C)c1CCC(=O)NCc1ccccc1Cl | i | 21.7% | i | · | ·
Clc1cccc(Cc2c(-c3ccccc3)nc3c4ccccc4ccn23)c1 | i | 11.2µM* | i | · | ?
O=C(NCCC1=CCCCC1)c1ccc2c(=O)n3nc(Nc4ccccc4)sc3nc2c1 | i | 19.6% | i | · | ·
Oc1ccc(C=NNc2ccccn2)c(O)c1 | · | 17.2% | i | -0.5% | 2.9%
COc1ccc(NC(=O)c2cccc3c(-c4cccnc4)coc23)cc1 | i | 10µM* | i | · | 11.5%
Cc1cccc(-c2noc(-c3ccc(NC4CCCC4)c([N+](=O)[O-])c3)n2)c1 | i | -1.1% | i | · | ·
C/C(=N\NC(=O)c1ccc(Cl)c(Cl)c1)c1ccccn1 | i | 7.08µM* | i | 0.3% | 3.98µM*
CN(Cc1ccccc1)C(=O)c1oc(=O)c2ccccc2c1-c1ccccc1 | · | 14.1µM* | i | -1.4% | 4.7%
N#Cc1ccc(OCC(=O)NCCCN2CCCC2=O)cc1 | i | 10.3% | i | · | -4.1%
COc1ccc(S(=O)(=O)N2CCN(C(=O)c3ccco3)CC2)c(C)c1C | i | 22.4µM* | i | -3.3% | 1.0%
c1ccc(OCCn2c(-c3ccco3)nc3ccccc32)cc1 | i | ? | i | -0.9% | ?
COC1=C(Nc2ccccc2)C(=O)c2ccccc2C1=O | i | 12.6µM* | i | -0.3% | 0.0%
Cc1ccc([C@H]2C[C@@H](n3cc(C4CC4)nn3)[C@H](O)CN2C(=O)C2CCCCC2)cc1 | i | 17.7% | i | · | -0.6%
CCOc1ccc(-n2c(=O)c3c(C)c(C)sc3n(Cc3c(F)cccc3Cl)c2=O)cc1 | i | 16.1% | i | · | ·
O=C(c1ccc(Cl)cc1)N1CCC(Oc2cccnc2)CC1 | i | · | · | · | ·
O=C(NCCc1csc(-c2cccnc2)n1)c1ccc(Br)o1 | i | -1.5% | i | -3.4% | -29.8%
CCOc1ccc(NC(=O)c2cnn3c2NC(c2ccccc2)=CC3c2cccc(OC)c2OC)cc1 (centres undefined) | 22.4µM* | 26.7%[9.22 µM] | i | · | ·
O=C(CSc1nnc(-c2cccc(F)c2)c(-c2cccc(F)c2)n1)NC1CCCCC1 | ? | 21.8% | i | · | ·
COc1ccccc1C(=O)OCc1cc(=O)n2ccsc2n1 | i | 15.8µM* | i | -2.2% | 12.1%
COC(=O)c1ccc2nc(-c3ccc(F)cc3)c(Cc3ccccc3OC)n2c1 | i | 22.4µM* | i | · | -10.7%
COc1ccc(N2CCN(C(=O)c3nn(C)c4c3CSc3ccccc3-4)CC2)cc1 | i | 12.6µM* | i | · | ·
COc1ccc(S(=O)(=O)Nc2ccc3c(c2)CC(=O)N([C@@H](C)CO)C[C@H](C)[C@@H](CN(C)S(=O)(=O)c2ccc(F)cc2)O3)cc1 | i | -7.3% | i | -3.9% | 8.9%
Cc1ccc(C2CC2c2n[nH]c(=S)n2-c2cccc(Cl)c2)cc1 (centres undefined) | i | 35.5µM* | i | -5.0% | 9.1%
CCNC(=O)Nc1ccc2c(c1)C(=O)N(C)[C@H]1CC[C@@H](CC(=O)NCCN3CCCC3)O[C@@H]1CO2 | i | · | · | · | ·
COc1cnc(-c2ccccn2)nc1Sc1ccccc1Cl | i | ? | 11.2µM* | -5.1% | 2.8%
SMILES | FUS yeast rescue | TDP43 rescue | Abeta yeast res | TSG101-PTAP inh | aSyn yeast inh
C/C(=N/OC(=O)c1ccc(C)cc1)c1cccs1 | i | -12.0% | i | -4.5% | -18.0%
Cc1c(Cl)cccc1NC(=O)N1CCOc2ccccc21 | i | 12.6µM* | i | · | ·
O=C(Nc1ccc(F)cc1)N1CCN(c2nc3ccccc3s2)CC1 | i | 9.1% | i | 2.3% | 7.8%
CC1(C(=O)Nc2ccc(Cl)c(Cl)c2)CCN1Cc1ccccc1OC(F)F (centres undefined) | i | 22.4µM* | i | · | -35.6%
Cc1cc2c([nH]c3ccccc32)c2c1OC(C)(C)C=C2 | i | 28.2µM* | i | -5.2% | 1.6%
CCOC(=O)c1ccc(NC(=O)C(CC)Sc2nc3ncccc3[nH]2)cc1 (centres undefined) | i | 6.9% | i | · | ·
COc1cc2c(NC3CCN(C)CC3)nc(N3CCN(C)CC3)nc2cc1OCCCN(C)C | · | · | · | · | -17.9%
CC(C)CN1C(=O)[C@]2(CC(=O)N(C)C2c2ccccc2)c2cc(-n3cc(CO)nn3)ccc21 (some centres undefined) | i | · | · | · | ·
CCn1c(/C=C/c2ccc(F)cc2)nc2ccccc2c1=O | i | 22.4µM* | i | -0.6% | -12.7%
CCCC(=O)NC(c1cccc([N+](=O)[O-])c1)c1ccc2cccnc2c1O (centres undefined) | i | 1.7% | i | · | -1.9%
CC(=O)c1cccc(NC(=O)c2cnn3c(C)cc(C)nc23)c1 | i | · | · | · | ·
COc1ccc2cc3cc(C(=O)NCCN4CCN(Cc5ccccc5)CC4)oc3nc2c1 | i | 9.4% | i | -2.0% | -0.8%
Cc1ccc(S(=O)(=O)N2CCN(c3nc(-n4c(=O)[nH]c5ccccc54)nc4ccccc34)CC2)cc1 | · | · | · | · | 0.4%
CO[C@H]1C=CO[C@@]2(C)Oc3c(C)c(O)c4c(O)c(c(C=NN5CCN(C)CC5)c(O)c4c3C2=O)NC(=O)C(C)=CC=C[C@H](C)[C@H](O)[C@@H](C)[C@@H](O)[C@@H](C)[C@H](OC(C)=O)[C@@H]1C | 17.8µM* | -35.7% | i | -4.9% | -8.3%
O=C1C2C3C=CC(C4CC34)C2C(=O)N1/N=C/c1ccc([N+](=O)[O-])o1 (centres undefined) | i | ? | i | -5.9% | 6.1%
COc1ccccc1CC(=O)N1CCN(c2cccc(Cl)c2)CC1 | i | 12.6µM* | i | 0.2% | 3.1%
Cc1ccc(CCNC(=O)c2sc3nc4n(c(=O)c3c2C)CCCC4)cc1 | i | 15.8µM* | i | · | ·
CC(C)(C)OC(=O)NCc1ccc(NC(=O)c2nc[nH]c2C(=O)NCCCNC(=O)c2[nH]cnc2C(=O)Nc2ccc(CNC(=O)OC(C)(C)C)cc2)cc1 | i | 9.0% | i | -4.4% | 4.3%
CSc1nc(N2CCN(c3ccccc3Cl)CC2)c2ccccc2n1 | i | 12.6µM* | i | -4.3% | -9.5%
Cc1ccc(-n2ncc(C(=O)NCc3cccs3)c2C2CCN(C(=O)OC(C)(C)C)CC2)c(C)c1 | ? | ? | i | · | ·
Cc1c([C@H]2[C@@H](CC#N)C2(C)C)c2ccccc2n1C | i | 16.2% | i | -6.1% | 4.2%
Cc1ccc(C)c(OCc2nc3ccc(S(=O)(=O)Nc4c(C)n(C)n(-c5ccccc5)c4=O)cc3[nH]2)c1 | 35.5µM* | -5.4%[0.397 µM] | i | -5.3% | 7.7%
COc1cccc(NC=C2C(=O)OC3(CCCCC3)OC2=O)c1 | · | 25.1µM* | i | -2.1% | 3.9%
COCCCNC(=S)N1CCN(c2nc(-c3ccc(Cl)cc3)cs2)CC1 | i | 12.6µM* | ? | · | -17.8%

Compound activity deposited in PubChem BioAssay by National Center for Advancing Translational Sciences (NCATS).
